From PMC5540273 (PLoS ONE, 2017)

The compounds below were run on AKT3. Conditions: concentration: 1 μM, replicates: in singlicate; n = 1.
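Also: KINOMEscan kinase panel screen.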

Point of comparison: `COc1cc2c(cc1OCCN1CCNCC1)ncc1c3ccc(C#N)cc3[nH]c21`, “%Inh” value 0%. Against it:
- Cl.c1ccc(-c2ccc3c(Nc4ccc5[nH]ccc5c4)ccnc3c2)nc1 [GW440138] — the same, 0%
- Nc1n[nH]c2cnc(-c3ccccc3)cc12 [SB-642124] — the same, 0%
- CN(C)Cc1ccc(-c2ccc3c(Nc4ccc(Oc5ccccn5)cc4)ccnc3c2)o1 [GW567148] — the same, 0%
- CC(C)(C)c1ccc2nccc(Nc3cccc(O)c3)c2c1 [GW856795] — the same, 0%
- O=c1[nH]cc(-c2ccc(N3CCOCC3)cc2)c2sc(-c3cn[nH]c3)cc12 [GSK2276055] — the same, 0%
- O=C(Nc1n[nH]c2cc(-c3ccoc3)ccc12)C1CC1 [SB-738481] — the same, 0%
- CC(=O)N1CCN(c2ccc(Nc3nccc(-c4sc(C(C)C)nc4-c4cccc(NS(=O)(=O)c5cccc(Cl)c5)c4)n3)cn2)CC1 [GSK1660437] — the same, 0%
- CNC(=O)c1ccccc1Nc1nc(Nc2ccc(N3CCOCC3)cc2)ncc1Cl.Cl [GSK1576028] — the same, 0%
- Oc1cc(Nc2ccnc3cc(I)ccc23)ccc1F [GW552771] — the same, 0%
- COc1cccc(C2=C(Nc3ccc(Cl)c(C(=O)O)c3)C(=O)NC2=O)c1 [SB-390769] — the same, 0%
- O=C(Nc1cccc(-c2nn3ccccc3c2-c2ccnc(Nc3cccc(F)c3)n2)c1)c1c(F)ccc(F)c1Cl [GSK357952] — the same, 0%
- O=C(Nc1cccc(Oc2ccc3nc(NC(=O)C4CC4)cn3n2)c1)c1ccccc1C(F)(F)F — the same, 0%
- CSc1cccc2c(-c3ccncn3)c(-c3ccc(F)cc3)nn12 [GW514786] — higher, 4%
- Cn1cc(-c2[nH]c3cc(NC(=O)[C@H](N)C4CCCCC4)cc4c3c2C=NNC4=O)cn1 — higher, 36%
- COc1ccc(CNC(=O)NC2CCN(c3ccnc(Nc4ccc(F)cc4)n3)CC2)cc1 [GSK1379788] — the same, 0%
- COc1cccc(NC(=O)NC2CCN(c3ccnc(Nc4cc(OC)c(OC)c(OC)c4)n3)C2)c1 (stereo not shown) [GSK1379763] — the same, 0%
- O=C(Nc1n[nH]c2nc(-c3ccc(O)cc3)ccc12)C1CC1 [SB-710363] — higher, 61%
- CN1CCN(CCCNc2nccc(-c3c(-c4ccc(F)cc4)nn4cc(C(F)(F)F)ccc34)n2)CC1 [GW621581] — the same, 0%
- c1ccc(-c2n[nH]cc2Nc2ccnc3ccccc23)nc1 [GW694077] — the same, 0%
- CCc1ccc(-c2ccc3c(c2)-c2c(cnn2C)S(=O)(=O)N3C)cc1 — the same, 0%
- NCCCC(NC(=O)c1cc(Br)c(-c2ccnc3[nH]ccc23)s1)c1ccccc1.O=C(O)C(F)(F)F.O=C(O)C(F)(F)F (stereo not shown) [GSK1287544] — higher, 91.8%
- Nc1ncc(-c2cccnc2)c2scc(-c3ccc4c(c3)CCN4C(=O)Cc3ccccc3)c12 [GSK683281] — the same, 0%
- Cl.c1ccc(-c2ccc3c(Nc4ccc5[nH]ncc5c4)ccnc3c2)nc1 [GW440137] — the same, 0%
- Cc1ccc(C)c(NC(=O)NC2CCN(c3ccnc(Nc4ccc(F)cc4)n3)C2)c1 (stereo not shown) [GSK1379720] — the same, 0%
- COc1cc(Nc2nccc(-c3c(-c4cccc(NC(=O)c5c(F)cccc5F)c4)nn4ccccc34)n2)cc(OC)c1OC [GSK323521] — higher, 5%
- Fc1ccc(-c2ncn(C3CCNCC3)c2-c2ccnc(Oc3ccc(-c4ccccc4)cc3)n2)cc1 [SB-245391] — higher, 15%
- COc1cc(Nc2ncc3c(C)nc(-c4cc5ccccc5[nH]4)n3n2)cc(OC)c1OC [GW869516] — the same, 0%
- Clc1ccc(-c2nn3ncccc3c2-c2ccnc(Nc3ccc4c(c3)OCCO4)n2)cc1 [GW829116] — the same, 0%
- c1ccc(-c2cnc3nccnn23)cc1 [AH20685] — the same, 0%
- O=C(Nc1ccccc1F)NC1CCN(c2ccnc(Nc3ccc(F)cc3)n2)CC1 [GSK1379800] — the same, 0%
- Cc1occc1-c1ncc(OC[C@@H](N)Cc2c[nH]c3ccccc23)cc1-c1ccc2[nH]nc(C)c2c1.O=C(O)C(F)(F)F [GSK682037] — higher, 87%
- C[C@@H]1CC[C@@H](C(=O)Nc2ccccc2)CN1c1cc(-c2ccc3c(N)n[nH]c3c2)nc(N)n1 [GSK2286062] — the same, 0%
- COc1cc(Nc2nccc(-c3c(-c4cccc(NC(=O)c5c(F)cccc5F)c4)nn4ncccc34)n2)cc(OC)c1OC [GSK327238] — higher, 17%
- C[C@@H](Oc1cc(-n2cnc3cc(-c4ccnc(NCCS(C)(=O)=O)c4)ccc32)sc1C(N)=O)c1ccccc1Cl [GSK907232] — the same, 0%
- CN1CCN(Cc2cccc(-c3ccc4c(Nc5ccc(Oc6ccccc6)cc5)ccnc4c3)c2)CC1 [GW578342] — the same, 0%
- Cc1ccc(S(=O)(=O)Nc2ccc(Nc3nccc(Nc4cccc5[nH]ncc45)n3)cc2)cc1 [GSK581271] — the same, 0%
